Experimental data as given in PubChem BioAssay AID1851 (National Center for Advancing Translational Sciences (NCATS), 2009).
In all, about 16,000 compounds went through this assay and about 4,000 (25%) were called active. Inconclusive results (about 26%) are left out. Only a sample is shown. A number with no mark means an inactive call. Calls follow the shape of the dose curve; as a rule, active = well fitted curve in the direction sought with a large enough effect; inconclusive = small, poorly fitted or top-dose-only effect, or effect the other way; inactive = no such curve, though single readings can be large or run the other way.

biological target: Cytochrome P450 2C9 (Homo sapiens) (UniProt P11712); assay: Cytochrome panel assay with activity outcomes; conditions: recombinant CYP, pro-luciferin dealkylation, luminescence, p450-cyp2c9; series mostly up to 57.1 µM; activity, negative = inhibition: at the top concentration
Sequence (P11712 whole entry, looked up): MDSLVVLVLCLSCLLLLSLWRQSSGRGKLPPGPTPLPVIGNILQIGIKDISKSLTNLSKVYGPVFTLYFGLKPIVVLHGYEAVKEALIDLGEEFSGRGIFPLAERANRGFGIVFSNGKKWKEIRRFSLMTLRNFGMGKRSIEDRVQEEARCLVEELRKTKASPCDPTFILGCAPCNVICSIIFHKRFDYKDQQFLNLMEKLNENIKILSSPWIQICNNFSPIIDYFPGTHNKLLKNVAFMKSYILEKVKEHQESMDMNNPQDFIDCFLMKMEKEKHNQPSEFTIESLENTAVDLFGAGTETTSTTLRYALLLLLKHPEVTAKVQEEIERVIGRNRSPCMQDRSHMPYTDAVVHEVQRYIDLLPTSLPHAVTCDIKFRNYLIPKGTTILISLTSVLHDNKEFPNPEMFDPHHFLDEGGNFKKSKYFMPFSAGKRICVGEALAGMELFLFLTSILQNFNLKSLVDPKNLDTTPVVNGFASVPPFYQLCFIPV
% is scaled to controls: 0 for no effect and ±100 for the full control effect.

| Structure (SMILES) | activity, negative = inhibition | AC50 |
| --- | --- | --- |
| O=C(CSc1ccc(Cl)cc1)Nc1cccc(-c2nc3ncccc3o2)c1 |  | 3.16 µM (active) |
| CC(=O)NC1(c2cccc(F)c2)CCN(CC(=O)NC(C)C)CC1 | -0.525% |  |
| CS(=O)(=O)N1CCC[C@@]2(CCN(c3ccncc3)C2)C1 | 6.86% |  |
| C(=N\N1CCN(C2c3ccccc3-c3ccccc32)CC1)/c1cccnc1 |  | 0.2 µM (active) |
| O=C(c1ccco1)N1CCN(C(=O)c2nn3cccnc3c2Cl)CC1 | -8.31% |  |
| COc1ccc(CNC(=O)/C=C/c2ccc(OCCCF)cc2)cc1 | -25.4% |  |
| COc1ccccc1CNC(=O)CSc1nc2nc(C)cc(C)n2n1 | 43.7% |  |
| COC(=O)[C@H](N)Cc1ccc(Cl)cc1 | -6.72% |  |
| NCCCc1ccc2oc3ccccc3c2c1 | -10.6% [at 11.4 µM] |  |
| C=C(C)CN(CC#N)CC(=C)C | 11% [at 11.4 µM] |  |
| CN(C)C(=O)c1ccc(-c2nccc(-n3ccnc3)n2)cc1 | 17.2% [at 2.29 µM] |  |
| O=C(c1cccc(F)c1)N1CCC2(CC1)CN(Cc1ccccc1)C2 | -9.48% |  |
| COc1ccc2c(c1)c(CC(=O)O)c(C)n2C(=O)c1ccccc1 |  | 10 µM (active) |
| CN(C)CN1C(=O)S/C(=C2/C(=O)N(CN(C)C)c3ccccc32)C1=O | -9.33% [at 11.4 µM] |  |
| CN(C)c1ccc(-c2ccc3ncnc(NC4CC4)c3c2)cc1 | 4.64% [at 2.29 µM] |  |
| CN(C(=S)Nc1ccccc1F)C1(c2ccccc2Cl)CCCCC1=O (stereo not given) |  | 17.8 µM (active) |
| CCC/C=C(\CCC)C(NC(=O)OCC(C)C)c1ccc(C(=O)OC)cc1 (stereo not given) |  | 3.98 µM (active) |
| Cc1ccccc1S(=O)(=O)c1c(C)cc(-c2ccccc2)[nH]c1=O |  | 22.4 µM (active) |
| Cc1cc(C(C)(C)C)c(OCCCN2CCOCC2)c(C(C)(C)C)c1 | -0.273% [at 11.4 µM] |  |
| COC(=O)[C@@]1(Cc2ccc(F)cc2)[C@H]2c3cc(C(=O)N(C)C)n(Cc4ccc(C)c(F)c4F)c3C[C@H]2CN1C(=O)c1ccccc1 |  | 25.1 µM (active) |
| CN(C)CC/C=C1\c2ccccc2Sc2ccc(Cl)cc21 | -4.11% [at 25.6 µM] |  |
| O=C(OCc1nnc(-c2ccccc2)o1)c1ccc2c(c1)OCCO2 |  | 7.94 µM (active) |

| Structure (SMILES) | activity, negative = inhibition | AC50 |
| --- | --- | --- |
| COc1ccc(O[C@H]2C=C[C@@H](c3ccccc3)O[C@H]2COC(=O)N2CCCCC2)cc1 |  | 2.51 µM (active) |
| CSc1nc(N)nc(-c2cccs2)c1C#N |  | 7.08 µM (active) |
| COC(=O)CCC(=O)NNC(=O)c1ccc(Br)cc1 | -18% |  |
| NCCS | -13.1% |  |
| CCn1c2ccccc2c2cnc(N=CN(C)C)c(C#N)c21 |  | 14.1 µM (active) |
| CC1(CC(=O)O)O[C@H]2CCCCC[C@H]2O1 (stereo not given in full) (tested in a mixture with another compound) | 1.04% [at 11.4 µM] |  |
| COc1ccc(-c2nc(N)c3ncn([C@H]4O[C@@H](CO)[C@@H](O)[C@@H]4O)c3n2)cc1 | 8.82% [at 11.4 µM] |  |
| CC(C)OC(=O)C1=C2SCC(=O)N2C(N)=C(C#N)C1 |  | 8.91 µM (active) |
| COc1cc(Cl)c(CC(=O)c2c[nH]c3ccccc23)cc1OC | -14.5% [at 11.4 µM] |  |
| Nc1nc(N)nc(CC(=O)O)n1 | -0.0515% [at 11.4 µM] |  |
| COCc1c(C(N)=O)nnn1-c1nonc1N | -9.91% |  |
| Cc1ccc(/C=N\NC(=O)c2cc(OCC(F)(F)F)ccc2OCC(F)(F)F)cc1 | -1.33% |  |
| O=C(O)c1ccccc1C(=O)Nc1nccs1 | -17.5% |  |
| CS(=O)(=O)Nc1cccc(-c2nc(N3CCOCC3)c3ccccc3n2)c1 | -0.621% [at 2.29 µM] |  |
| O=C(O)CCNc1ncnc2nc[nH]c12 | 23.7% [at 11.4 µM] |  |
| Cc1ccc(S(=O)(=O)NC(=O)CSc2nc3ccccc3s2)cc1 |  | 2.51 µM (active) |
| COc1ccccc1-c1nc(NCc2cnc(C)cn2)c2ccccc2n1 | 16.4% [at 2.29 µM] |  |
| CC(C)CN1CC[C@@]2(CCCN(C(=O)c3csnn3)C2)C1 | 6.25% |  |
| O=C(NCC1CCCO1)C(c1cccnc1)N(C(=O)Cc1cccs1)c1cccnc1 (stereo not given) |  | inactive |
| COc1ncc2nc(CCc3ccccc3)c(=O)n(CCC#N)c2n1 | -25.7% |  |
| CCCOc1ccc(C(=O)NC(=S)Nc2nc3ccc(C)cc3s2)cc1 | -22.2% |  |
| CN(C(=O)c1c(O)c2ccccc2n(C)c1=O)c1ccccc1 | -11.7% |  |

| Structure (SMILES) | activity, negative = inhibition | AC50 |
| --- | --- | --- |
| CCOc1ccc2nc3cc(N=Nc4ccc(N)nc4N)ccc3c(N)c2c1 | 1.7% [at 11.4 µM] |  |
| COc1ccccc1-c1ccc2ncnc(NCCN3CCOCC3)c2c1 | -10.8% [at 2.29 µM] |  |
| O=C(CNC1CCCCCC1)Nc1ccccc1N1CCCCC1 |  | 28.2 µM (active) |
| O=c1c2ccccc2nnn1CSc1ccc2c(c1)OCCO2 |  | 7.94 µM (active) |
| COc1ncc2ncc(=O)n(Cc3ccc(F)cc3)c2n1 | -8.06% |  |
| COc1ccccc1CN1CCC2(CC1)CCN(C(C)=O)CC2 | 8.11% |  |
| Cc1ccc(CC(=O)N2CC(C)OC(C)C2)cc1 (stereo not given) | 6.48% |  |
| COc1ccccc1CNc1ncnc2ccc(-c3ccoc3)cc12 | -19.5% [at 2.29 µM] |  |
| CCOC(=O)c1sc(NC(=O)CSc2n[nH]c(-c3ccc(Cl)cc3Cl)n2)c(C#N)c1C |  | 1.26 µM (active) |
| COc1ccc(-c2nc3cnc(Oc4cccc(Cl)c4)nc3n(C[C@H]3CCCO3)c2=O)cc1 |  | 5.01 µM (active) |
| c1ccc(C2OCC3(CO2)COC(c2ccccc2)OC3)cc1 (stereo not given) | -37.5% |  |
| COc1cccc(-c2cncnc2N(C)Cc2ccco2)c1 | -5.51% [at 2.29 µM] |  |
| Brc1ccc(-c2nnc(-c3ccccc3)c(N3CCSCC3)n2)cc1 |  | 10 µM (active) |
| CCOC(=O)CC(=O)CSc1nc(-c2cccnc2)cc(C)c1C#N |  | 1.26 µM (active) |
| O=C1C2=C(Nc3cc([N+](=O)[O-])ccc3N2)O[C@@H]1c1c[nH]c2ccc(COc3ccccc3)cc12 | -16.4% [at 11.4 µM] |  |
| NC(N)=Nc1nc2ccc([N+](=O)[O-])cc2[nH]1 | 9.74% [at 11.4 µM] |  |
| CSc1nc2c(c(=O)[nH]1)C(c1ccncc1)C(C(=O)OC(C)C)=C(C)N2 (stereo not given) |  | 7.94 µM (active) |
| C/C(=N\NC(N)=S)c1ccc[nH]1 | -7.98% [at 11.4 µM] |  |
| C[C@H]1CN(CCO)CCN1c1ccccc1 | -1.76% [at 11.4 µM] |  |
| COc1cccc(CSc2nnc(C(F)(F)F)n2Cc2ccc(F)cc2)c1 |  | 11.2 µM (active) |
| N[C@@](CC(=O)O)(Cc1ccccc1)C(=O)O | -1.82% [at 11.4 µM] |  |
| O=C(O)C[C@H](S)C(=O)O | 10.9% [at 11.4 µM] |  |

| Structure (SMILES) | activity, negative = inhibition | AC50 |
| --- | --- | --- |
| Cc1noc(C)c1C(=O)N1CCC2(CCCN(c3ccccc3)C2)CC1 | 9.43% |  |
| CCOC(=O)[C@]1(CC(=O)O)CCCC1=O | -6.54% [at 11.4 µM] |  |
| CC(=O)Nc1ccc(N2C(=O)CC(c3ccccc3)CC2=O)cc1 | -18% |  |
| Cc1nc2cccc([N+](=O)[O-])c2n1CCCN(C)C | -4.5% [at 11.4 µM] |  |
| O=c1[nH]c(=O)c2nc3ccccc3nc2[nH]1 |  | inactive |
| CN(C)c1ccc(C(c2ccc(N(C)C)cc2)c2ccc([N+](=O)[O-])cc2)cc1 | -7.57% [at 11.4 µM] |  |
| COc1cccc(C2=CC(c3ccccc3)n3nnnc3N2)c1 (stereo not given) |  | 0.501 µM (active) |
| Cc1oc(-c2ccccc2F)nc1CS(=O)(=O)CC(=O)NCCCN(C)C1CCCCC1 | -21.4% |  |
| O=S(=O)(/N=C(/Nc1ccc(F)cc1F)c1ccc(Cl)cc1)c1ccccc1 | -6.77% |  |
| COC(=O)/C=C\c1cc(O)ccc1O |  | 7.94 µM (active) |
| COc1ccccc1NC(=O)CN1CCN(c2ccccc2F)CC1 |  | 5.01 µM (active) |
| Cc1cc(Cl)nc(NC(=O)CSc2ccc(Cl)cc2)n1 | -1.09% [at 11.4 µM] |  |
| Cc1ccc(C(=N)c2ccccc2Cc2cccc3ccccc23)c2ccccc12 | 5.86% [at 11.4 µM] |  |
| C#CCCCCCCCCCCCCCCCC(=O)O |  | 12.6 µM (active) |
| COc1ccccc1CNc1ncncc1-c1cccnc1 | -1.61% [at 2.29 µM] |  |
| COc1ccccc1CCn1c(=O)c(-c2cccc(Cl)c2)nc2cncnc21 |  | 1 µM (active) |
| NCCNS(=O)(=O)c1ccc(N)cc1 | -0.285% [at 11.4 µM] |  |
| Cc1ccc(NC(=O)C2C3CCCC2C3c2ccccc2)cc1C (stereo not given) | -6.97% |  |
| COc1ccccc1NC(=O)c1nc[nH]c1C(=O)Nc1ccccc1OC |  | inactive |
